Test results taken from PubChem BioAssay (Tox21).
Several values for one entry are separate records, joined by “and”; a condition that tells them apart may be missing. Equal values may be shown once. Inconclusive results are not listed. Entries that show only a call come without a potency. A structure can be active in one record and inactive in another. Activity calls are given as the source filed them. Unless noted, the call rests on the fitted dose curve; in most records, active means well fitted curve in the direction sought with a large enough effect in the repeat runs; inconclusive means weak or mixed curves; inactive means no such curve, though single readings can be large; an effect the other way counts as inactive or inconclusive.

Legend:
[1] = A CellTox Green Cytotoxicity Assay to monitor cytotoxicity in HepG2 cells - 0 hour (AID 1224882); further: nearly all actives have a fitted effect of over 35% in size
Procedure, shortened: (§1)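 Real-time, homogeneous cytotoxicity readout: dead-cell DNA staining by CellTox Green in HepG2 monolayers, fluorescence measured at timed intervals up to 40 h of continuous compound exposure.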

[2] = A CellTox Green Cytotoxicity Assay to monitor cytotoxicity in HepG2 cells - 32 hour (AID 1224883); further: nearly all actives have a fitted effect of over 50% in size; further: potency means the concentration at half of the fitted maximal effect
Procedure, shortened: as §1

[3] = A CellTox Green Cytotoxicity Assay to monitor cytotoxicity in HEK293 cells - 8 hour (AID 1224884); further: nearly all actives have a fitted effect of over 35% in size
Procedure, shortened: (§2)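 Cytotoxicity was tracked continuously in HEK293 cells by a DNA-binding dye excluded from viable cells. Compounds were transferred in DMSO 5 h after seeding; fluorescence was recorded at intervals up to 40 h.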

[4] = qHTS RealTime-Glo MT Cell Viability Assay in HepG2 cells - 16 hour (AID 1224885); further: nearly all actives have a fitted effect of over 50% in size
Procedure, shortened: (§3)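 Viability was tracked continuously by NanoLuc luminescence from prosubstrate reduced by living HepG2 cells, at successive time points over 40 h of compound exposure. Cells with reagent were preincubated 5 h at 37 °C before compound addition.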

[5] = qHTS RealTime-Glo MT Cell Viability Assay in HEK293 cells - 24 hour (AID 1224886); further: nearly all actives have a fitted effect of over 50% in size; further: potency means the concentration at half of the fitted maximal effect
Procedure, shortened: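 Viability tracked continuously by luminescence as live cells reduce a prosubstrate for NanoLuc; HEK293 cells preincubated 5 h, compound-treated at 37 C, and read at 0, 8, 16, 24, 32 and 40 h.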

[6] = qHTS RealTime-Glo MT Cell Viability Assay in HEK293 cells - 8 hour (AID 1224887); further: nearly all actives have a fitted effect of over 50% in size; further: potency means the concentration at half of the fitted maximal effect
Procedure, shortened: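 Nonlytic bioluminescent viability monitoring. HEK293 at 600 cells/well with reagent; 5 h settle; compound transfer by pintool; plates held at 37 C and read at set time points.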

[7] = A CellTox Green Cytotoxicity Assay to monitor cytotoxicity in HEK293 cells - 16 hour (AID 1224888); further: nearly all actives have a fitted effect of over 35% in size
Procedure, shortened: as §2

[8] = qHTS RealTime-Glo MT Cell Viability Assay in HepG2 cells - 0 hour (AID 1224889); further: nearly all actives have a fitted effect of over 50% in size
Procedure, shortened: as §3

[9] = A CellTox Green Cytotoxicity Assay to monitor cytotoxicity in HepG2 cells - 8 hour (AID 1224890); further: nearly all actives have a fitted effect of over 45% in size; further: potency means the concentration at half of the fitted maximal effect
Procedure, shortened: as §1

[10] = qHTS assay to identify small molecule antagonists of the estrogen receptor alpha (ER-alpha) signaling pathway using the BG1 cell line in the presence of 0.1 nM 17-beta-estradiol - cell viability counter screen (AID 1259241); further: nearly all actives have a fitted effect of over 40% in size
Procedure, shortened: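 VM7Luc4E2, 4,000 cells/well, phenol red-free medium + 10% charcoal-stripped FBS; 24 hr plating; cpd + 0.1 nM E2 final, 22 hr 37C/5% CO2; CellTiter-Fluor 30 min, fluorescence.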

[11] = qHTS assay to identify small molecule antagonists of the androgen receptor (AR) signaling pathway using the MDA cell line in the presence of 0.5 nM R1881 - cell viability counter screen (AID 1259242); further: nearly all actives have a fitted effect of over 45% in size
Procedure, shortened: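 Cytotoxicity toward MDA-kb2 cells is measured by CellTiter-Fluor live-cell protease fluorescence after 16 hr compound exposure at 37C in the presence of 0.5 nM R1881 stimulator.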

[12] = qHTS assay to identify small molecule HDAC inhibitors (AID 1259364); further: top concentration of the series differs between compounds; nearly all actives have a fitted effect of over 45% in size
Procedure, shortened: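 Homogeneous cell-based luminescent assay of endogenous class I/II HDAC activity; HCT-116 cells, 2 h compound exposure, 30 min HDAC-Glo development at RT.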

[13] = qHTS assay to identify small molecule HDAC inhibitors - cell viability counter screen (AID 1259365)
Procedure, shortened: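 Luminescence from CellTiter-Glo, developed 30min at room temperature, reports viability of wild-type HCT-116 cells treated 2hr with compounds at 37 C and 5% CO2 after overnight plating.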

[14] = qHTS assay to identify small molecule agonists of the sonic hedgehog signaling (Shh) pathway - cell viability counter screen (AID 1259366); further: nearly all actives have a fitted effect of over 50% in size; further: potency means the concentration at half of the fitted maximal effect
Procedure, shortened: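 Cytotoxicity counter screen run in the same wells as the Shh reporter assay. NIH/3T3 cells carrying a Gli1 response element–driven luciferase were treated with DMSO-dissolved compounds for 24hr, and live-cell protease activity was measured with CellTiter-Fluor.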

[15] = qHTS assay to identify small molecule antagonists of the sonic hedgehog signaling (Shh) pathway - cell viability counter screen (AID 1259367); further: nearly all actives have a fitted effect of over 55% in size; further: potency means the concentration at half of the fitted maximal effect
Procedure, shortened: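 Seed 3T3 Gli1-Luc cells at 2,000 per well; incubate 4 hr; add compound in DMSO, then conditioned medium; incubate at 37C with 5% CO2; add CellTiter-Fluor after 23 hr; read fluorescence 1 hr later.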

[16] = qHTS assay to identify small molecule agonists of the sonic hedgehog signaling (Shh) pathway (AID 1259368; calls by dose curve;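 further: NIH/3T3-derived 3T3Gli1-Luc cells carrying a stable Gli1-driven firefly luciferase reporter; series mostly up to about 92 µM; nearly all actives have a fitted effect of over 15% in size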)
Procedure, shortened: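 Steps: seed 3T3 Gli1-Luc cells, incubate 4 hr at 37 C, pin-transfer compounds in DMSO alongside a positive control, incubate 24 hr, add luciferase detection reagent, wait 30 min at room temperature, read luminescence.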

[17] = qHTS assay to identify small molecule antagonists of the sonic hedgehog signaling (Shh) pathway (AID 1259369; calls by dose curve; further: nearly all actives have a fitted effect of over 45% in size; further: potency means the concentration at half of the fitted maximal effect)
Procedure, shortened: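 Inhibition of Shh signalling is measured as reduced Gli1-response-element firefly luciferase output in an NIH/3T3-derived stable reporter clone stimulated with conditioned medium for 24hr.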

[18] = qHTS assay to identify small molecule phospholipidosis (PLD) inducers (AID 1259344; active means well fitted curve in the direction sought with a large enough effect; an effect the other way counts as inactive or inconclusive)
Procedure, shortened: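 Quantitative HTS in HepG2: compound plus LipidTOX Red dye for 24 h, paraformaldehyde fixation with Hoechst 33342, widefield high-content imaging; amiodarone as positive and DMSO as negative control.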

[19] = biological target: Androgen receptor (Homo sapiens) (UniProt P10275); test: qHTS assay to identify small molecule antagonists of the androgen receptor (AR) signaling pathway using the MDA cell line in the presence of 0.5 nM R1881 (AID 1259243); further: nearly all actives have a fitted effect of over 50% in size
Sequence of Androgen receptor (Homo sapiens) (P10275 whole entry, looked up): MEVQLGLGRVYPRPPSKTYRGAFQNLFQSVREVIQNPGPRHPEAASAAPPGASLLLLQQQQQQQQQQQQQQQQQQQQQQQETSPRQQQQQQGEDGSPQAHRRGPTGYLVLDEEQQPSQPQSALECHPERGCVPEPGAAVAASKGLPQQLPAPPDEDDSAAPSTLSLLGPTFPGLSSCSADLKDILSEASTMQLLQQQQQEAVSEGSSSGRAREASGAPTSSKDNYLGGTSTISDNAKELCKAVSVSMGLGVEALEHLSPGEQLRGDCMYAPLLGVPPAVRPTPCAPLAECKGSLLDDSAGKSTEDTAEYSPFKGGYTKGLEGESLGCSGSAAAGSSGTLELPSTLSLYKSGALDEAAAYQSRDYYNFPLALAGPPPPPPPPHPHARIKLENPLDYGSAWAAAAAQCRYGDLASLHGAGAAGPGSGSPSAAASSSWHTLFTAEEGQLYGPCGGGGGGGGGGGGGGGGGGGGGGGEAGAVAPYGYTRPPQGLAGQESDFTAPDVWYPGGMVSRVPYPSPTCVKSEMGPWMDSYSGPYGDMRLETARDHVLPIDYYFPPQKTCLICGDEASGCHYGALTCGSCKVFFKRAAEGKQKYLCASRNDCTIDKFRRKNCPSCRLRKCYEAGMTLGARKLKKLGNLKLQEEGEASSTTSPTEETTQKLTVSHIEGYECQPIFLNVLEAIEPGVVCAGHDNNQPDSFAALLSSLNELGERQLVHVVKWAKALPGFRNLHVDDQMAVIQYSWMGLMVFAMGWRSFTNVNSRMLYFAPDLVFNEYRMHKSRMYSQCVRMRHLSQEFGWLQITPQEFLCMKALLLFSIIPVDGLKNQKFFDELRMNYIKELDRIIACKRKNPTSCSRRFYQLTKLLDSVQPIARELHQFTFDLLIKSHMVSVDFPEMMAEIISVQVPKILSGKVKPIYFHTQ
Procedure, shortened: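 Steps: seed MDA-kb2 cells, incubate 5 hr at 37C; pin-transfer compounds in DMSO; add R1881 to 0.5 nM final; incubate 16 hr; add ONE-Glo, wait 30 min at room temperature; read luminescence.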

[20] = biological target: Estrogen receptor (Homo sapiens) (UniProt P03372); test: qHTS assay to identify small molecule antagonists of the estrogen receptor alpha (ER-alpha) signaling pathway using the BG1 cell line in the presence of 0.1 nM 17-beta-estradiol (AID 1259244); further: nearly all actives have a fitted effect of over 50% in size
Sequence of Estrogen receptor (Homo sapiens) (P03372 whole entry, looked up): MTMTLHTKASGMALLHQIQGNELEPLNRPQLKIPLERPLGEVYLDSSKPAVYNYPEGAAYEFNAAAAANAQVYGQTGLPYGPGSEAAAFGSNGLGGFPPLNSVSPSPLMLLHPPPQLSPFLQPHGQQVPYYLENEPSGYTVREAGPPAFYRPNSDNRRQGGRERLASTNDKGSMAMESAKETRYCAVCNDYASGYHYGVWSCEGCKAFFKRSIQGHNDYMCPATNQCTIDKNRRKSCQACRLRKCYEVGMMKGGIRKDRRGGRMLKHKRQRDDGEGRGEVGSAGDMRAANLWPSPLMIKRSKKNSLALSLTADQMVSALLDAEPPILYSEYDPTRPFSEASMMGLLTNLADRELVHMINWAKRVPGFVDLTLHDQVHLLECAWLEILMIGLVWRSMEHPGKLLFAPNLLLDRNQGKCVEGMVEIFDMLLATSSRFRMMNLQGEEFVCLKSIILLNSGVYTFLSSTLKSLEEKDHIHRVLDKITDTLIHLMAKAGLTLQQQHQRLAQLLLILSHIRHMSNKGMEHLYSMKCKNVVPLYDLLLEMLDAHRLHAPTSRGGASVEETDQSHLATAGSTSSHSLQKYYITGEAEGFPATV
Procedure, shortened: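 After 5 days in hormone-depleted medium (charcoal-stripped serum, no phenol red), VM7Luc4E2 cells were seeded, incubated 24 h, then co-treated with compound and 0.1 nM (final) estradiol for 22 h before luminescence detection.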

Row | SMILES | Potency [1] | Potency [2] | Potency [3] | Potency [4] | Potency [5] | Potency [6] | Potency [7] | Potency [8] | Potency [9] | Potency [10] | Potency [11] | Potency [12] | Potency [13] | Potency [14] | Potency [15] | Potency [16] | Potency [17] | outcome [18] | Potency [19] | Potency [20]
1 | CC(=O)OCCC(C)C | inactive | inactive | inactive | inactive | inactive | inactive | inactive | inactive | inactive | inactive | inactive | inactive | inactive | inactive | inactive | inactive | inactive |  |  | 
2 | CC(CN1c2ccccc2Sc2ccccc21)N(C)C (stereo unspecified) | inactive | 55.5 µM (active) and 49 µM (active) and 23.9 µM (active) | inactive | inactive | 39.3 µM (active) and 43.6 µM (active) | 24.8 µM (active) | inactive | inactive | inactive and 54.9 µM (active) | inactive | inactive | inactive |  | 61.8 µM (active) and 30.6 µM (active) and inactive | 27.6 µM (active) and inactive | inactive | 12.3 µM (active) and 27.3 µM (active) and 13.3 µM (active) | inactive |  | 
3 | CCc1cccc(CC)c1N | inactive | inactive | inactive | inactive | inactive | inactive | inactive | inactive | inactive | inactive | inactive | inactive |  | inactive | inactive | inactive | inactive |  | inactive | inactive
4 | O=C1CCCCCCCCCCC1 | inactive | inactive | inactive | inactive | inactive | inactive | inactive | inactive | inactive | inactive | inactive | inactive | inactive | inactive | inactive | inactive | inactive |  |  | inactive
5 | O=C(NCC1CCCCN1)c1cc(OCC(F)(F)F)ccc1OCC(F)(F)F (stereo unspecified) | inactive | inactive | inactive | inactive | inactive | inactive | inactive | inactive | inactive | inactive | inactive | inactive | inactive | inactive | inactive | inactive | 19 µM (active) and inactive | inactive |  | 
6 | CCCCCCCCCCCCCC(=O)O | inactive | inactive | inactive | inactive | inactive | inactive | inactive | inactive | inactive | inactive | inactive | inactive | inactive | inactive | inactive | inactive | inactive |  |  | inactive
7 | CCCOCC(C)O (stereo unspecified) | inactive | inactive | inactive | inactive | inactive | inactive | inactive | inactive | inactive | inactive | inactive | inactive | inactive | inactive | inactive | inactive | inactive |  | inactive | 
8 | Cc1ccc(C)c(S(=O)(=O)O)c1 | inactive | inactive | inactive | inactive | inactive | inactive | inactive | inactive | inactive | inactive | inactive | inactive | inactive | inactive | inactive | inactive | inactive |  |  | 
